For 22 compounds, growth results are on record in PubChem BioAssay (NCI).

Values joined by “and” are separate entries in the source; they are usually repeats but may differ in a detail not shown here. Identical values can stand only once. The panel holds about 83,000 compounds, 20% with a hit somewhere; the sample as a whole holds those more often.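 Step 1: grow cells in 96-well plates. Step 2: add test compound at a single concentration. Step 3: incubate 48 h. Step 4: record percent growth.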 Values without a mark were called inactive. Active and inactive are the calls of the source. The calls were made as follows: active = growth percent below 10; inactive = the rest.

Among the test systems are SR leukemia; RPMI-8226 leukemia; OVCAR-8 ovarian; OVCAR-5 ovarian; OVCAR-4 ovarian; SK-OV-3 ovarian; IGROV1 ovarian; OVCAR-3 ovarian; HS 578T breast; NCI/ADR-RES ovarian.
Holding throughout (experiment): NCI-60 one-dose screen, 48 h (100 = growth as untreated, 0 = no growth, -100 = all killed)
What all share (details): 10 µM unless noted

As to `OCCCc1ccccc1`, the growth in the test on SR leukemia was 132%; with RPMI-8226 leukemia, 117%; in the test with OVCAR-8 ovarian, 104%; in the test on OVCAR-5 ovarian, 97%; in the test on OVCAR-4 ovarian, 112%; with SK-OV-3 ovarian it was 97.6%. Moreover, the growth in the test on IGROV1 ovarian was 82.4%; with OVCAR-3 ovarian, 109%; in the test on HS 578T breast, 106%; in the test on NCI/ADR-RES ovarian, 108%.
`Nc1ccc(Cl)c(S(=O)(=O)O)c1`: the growth was 103% in the test on SR leukemia; 111% in the test on RPMI-8226 leukemia; 93.3% in the test on OVCAR-8 ovarian; 95.7% in the test on OVCAR-5 ovarian; 106% in the test on OVCAR-4 ovarian; 99.5% with SK-OV-3 ovarian. Besides, the growth was 102% in the test with IGROV1 ovarian, 101% in the test with OVCAR-3 ovarian, 98.8% with HS 578T breast and 103% in the test on NCI/ADR-RES ovarian.
For the compound `CCn1c2ccc(N(C)C)cc2c2cc(N(C)C)ccc21`, the growth is 94% in the test on SR leukemia; 80.4% in the test with RPMI-8226 leukemia; 97.3% in the test with OVCAR-8 ovarian; 99.6% with OVCAR-5 ovarian; 24.9% with OVCAR-4 ovarian; 94.8% in the test with SK-OV-3 ovarian. For the same compound, the growth in the test on IGROV1 ovarian is 107%; in the test with OVCAR-3 ovarian, 5.93% (active); in the test on HS 578T breast it was 107%; with NCI/ADR-RES ovarian, 98.5%.
As to `S=c1ccc2ccccc2[nH]1`, the growth in the test on SR leukemia is 109% and 97.3%; in the test on RPMI-8226 leukemia it was 109% and 104%; in the test with OVCAR-8 ovarian it was 102% and 98.6%; in the test on OVCAR-5 ovarian, 102% and 105%; in the test with OVCAR-4 ovarian, 104% and 108%; in the test with SK-OV-3 ovarian, 97.9% and 101%. The growth in the test on IGROV1 ovarian is 104% and 106%; in the test on OVCAR-3 ovarian, 114% and 107%; in the test with HS 578T breast it was 97.7% and 103%; with NCI/ADR-RES ovarian it was 107% and 110%.
Take `COCCCNC1=C(C#N)C(=O)NC(c2cccs2)S1` (stereo not given): the growth in the test with SR leukemia is 113%; with RPMI-8226 leukemia, 122%; in the test on OVCAR-8 ovarian it was 113%; with OVCAR-5 ovarian it was 109%; in the test on OVCAR-4 ovarian, 93%; with SK-OV-3 ovarian, 101%. Besides, the growth with IGROV1 ovarian is 119%; in the test with OVCAR-3 ovarian it was 118%; in the test on HS 578T breast it was 112%; with NCI/ADR-RES ovarian it was 110%.
Take `O=C(O)/C=C/C=C/c1ccccc1`: the growth in the test on SR leukemia was 104% and 109%; in the test on RPMI-8226 leukemia, 112% and 99.7%; in the test on OVCAR-8 ovarian it was 102% and 109%; in the test on OVCAR-5 ovarian, 103% and 96.8%; with OVCAR-4 ovarian, 116% and 108%; in the test with SK-OV-3 ovarian, 113% and 104%. The growth in the test on IGROV1 ovarian was 105% and 110%; in the test with OVCAR-3 ovarian it was 124% and 98.8%; in the test with HS 578T breast it was 109% and 108%; in the test with NCI/ADR-RES ovarian, 111% and 102%.
`COc1ccc(/C=C/C(=O)O)cc1OC`: the growth was 110% and 106% in the test on SR leukemia; 102% and 106% in the test on RPMI-8226 leukemia; 108% and 103% with OVCAR-8 ovarian; 106% and 109% in the test on OVCAR-5 ovarian; 105% and 113% with OVCAR-4 ovarian; 103% and 107% in the test on SK-OV-3 ovarian. For the same compound, the growth is 104% and 115% in the test with IGROV1 ovarian; 108% and 104% in the test with OVCAR-3 ovarian; 103% and 102% with HS 578T breast; 108% and 105% in the test with NCI/ADR-RES ovarian.
On to `O=C1c2cccnc2-c2ncccc21`, for which the growth with SR leukemia was 120% [100 µM]; with RPMI-8226 leukemia, 99.8% [100 µM]; in the test on OVCAR-8 ovarian, 106% [100 µM]; in the test on OVCAR-5 ovarian it was 122% [100 µM]; with OVCAR-4 ovarian, 109% [100 µM]; in the test on SK-OV-3 ovarian, 107% [100 µM]. The growth in the test with IGROV1 ovarian was 113% [100 µM]; in the test with OVCAR-3 ovarian, 110% [100 µM]; in the test with HS 578T breast it was 89.5% [100 µM]; in the test with NCI/ADR-RES ovarian, 102% [100 µM].
For `CCCCNC(=O)c1ccccc1C`, the growth in the test on SR leukemia is 85.3%; in the test on RPMI-8226 leukemia, 99.7%; in the test on OVCAR-8 ovarian, 107%; with OVCAR-5 ovarian, 94.4%; with OVCAR-4 ovarian, 104%; with SK-OV-3 ovarian, 97.3%. Moreover, the growth was 96.2% in the test with IGROV1 ovarian, 105% in the test on OVCAR-3 ovarian, 104% in the test with HS 578T breast and 99.3% in the test with NCI/ADR-RES ovarian.
As for `COc1ccc(CCn2cnn3c(=O)c4ccccc4nc3c2=O)cc1OC`, the growth in the test on SR leukemia was 99.4% and 90.8%; with RPMI-8226 leukemia it was 95.7% and 92.2%; in the test with OVCAR-8 ovarian, 104% and 110%; with OVCAR-5 ovarian, 99.8% and 121%; with OVCAR-4 ovarian, 97.3% and 112%; in the test with SK-OV-3 ovarian, 112% and 108%. Besides, the growth was 115% in the test on IGROV1 ovarian; 103% and 115% in the test with OVCAR-3 ovarian; 98.3% and 115% in the test on HS 578T breast; 101% and 107% in the test with NCI/ADR-RES ovarian.
For the compound `OC(CC(c1ccccc1)c1cccc2ccccc12)(c1ccccc1)c1ccccc1` (stereo not given), the growth in the test on SR leukemia is 94.9% and 63.1%; in the test with RPMI-8226 leukemia, 88.4% and 67.4%; in the test with OVCAR-8 ovarian, 72.8% and 87.1%; with OVCAR-5 ovarian, 92.1% and 89.9%; with OVCAR-4 ovarian it was 81.3% and 75.7%; in the test on SK-OV-3 ovarian, 85.4% and 93.1%. Further, the growth was 88.6% and 84.8% in the test with IGROV1 ovarian; 94.1% and 90.6% with OVCAR-3 ovarian; 84.4% and 86.6% in the test with HS 578T breast; 76.2% and 70.3% with NCI/ADR-RES ovarian.
`CCNC1=CC(=O)c2ncccc2C1=O`: the growth was 50.9% in the test with SR leukemia; 66.4% in the test on RPMI-8226 leukemia; 51.9% with OVCAR-8 ovarian; -53.7% (active) with OVCAR-5 ovarian; 47.1% in the test with OVCAR-4 ovarian; 73.5% in the test with SK-OV-3 ovarian. The growth with IGROV1 ovarian was 63.2%; in the test with OVCAR-3 ovarian it was 1.49% (active); in the test with HS 578T breast it was -15.9% (active); with NCI/ADR-RES ovarian it was 56%.
In the case of `Cc1c(Cl)c(C)c(Cc2c(C)c(Cl)c(C)c(Cl)c2O)c(O)c1Cl`, the growth with SR leukemia is 22.7%; in the test with RPMI-8226 leukemia it was 10%; in the test on OVCAR-8 ovarian it was 11.4%; in the test with OVCAR-5 ovarian it was 45.6%; in the test on OVCAR-4 ovarian, 13.9%; in the test on SK-OV-3 ovarian, -6.21% (active). For the same compound, the growth in the test with IGROV1 ovarian was 38.8%; with OVCAR-3 ovarian, 5.17% (active); with HS 578T breast, 12.1%; in the test on NCI/ADR-RES ovarian it was -3.46% (active).
As to `O=C(O)c1cccc(Br)c1`, the growth in the test on SR leukemia is 90.2% and 100%; in the test on RPMI-8226 leukemia it was 103% and 104%; in the test on OVCAR-8 ovarian, 108% and 100%; in the test with OVCAR-5 ovarian, 100% and 98.7%; with OVCAR-4 ovarian, 99.5% and 105%; with SK-OV-3 ovarian it was 104% and 106%. The growth with IGROV1 ovarian is 105% and 104%; in the test with OVCAR-3 ovarian, 100% and 105%; with HS 578T breast it was 124% and 101%; with NCI/ADR-RES ovarian it was 98.1% and 106%.
For `Cc1nc2c(=O)[nH]c(=S)[nH]c2[nH]c1=O`, the growth is 112% in the test with SR leukemia; 104% and 105% in the test with RPMI-8226 leukemia; 103% with OVCAR-8 ovarian; 109% and 102% in the test with OVCAR-5 ovarian; 113% in the test with OVCAR-4 ovarian; 112% and 107% in the test with SK-OV-3 ovarian. Further, the growth is 107% and 113% in the test with IGROV1 ovarian; 118% and 111% with OVCAR-3 ovarian; 102% with HS 578T breast; 106% and 103% in the test on NCI/ADR-RES ovarian.
On to `CCOCCC(=O)O`, for which the growth with SR leukemia was 109%; in the test on RPMI-8226 leukemia, 107%; with OVCAR-8 ovarian, 109%; in the test with OVCAR-5 ovarian, 101%; in the test with OVCAR-4 ovarian it was 104%; in the test on SK-OV-3 ovarian, 102%. The growth with IGROV1 ovarian was 114%; in the test with OVCAR-3 ovarian it was 115%; with HS 578T breast it was 98.7%; in the test with NCI/ADR-RES ovarian it was 107%.
As to `COc1ccc(CCl)c(C)c1OC`, the growth with SR leukemia is 105%; with RPMI-8226 leukemia, 106%; in the test on OVCAR-8 ovarian, 99.3%; in the test with OVCAR-5 ovarian it was 100%; in the test on OVCAR-4 ovarian, 109%; with SK-OV-3 ovarian it was 110%. The growth is 104% in the test on IGROV1 ovarian, 105% in the test on OVCAR-3 ovarian, 105% with HS 578T breast and 105% with NCI/ADR-RES ovarian.
Regarding `Nc1c(Cl)cc2c(c1Br)C(=O)c1ccccc1C2=O`, the growth was 78.4% in the test on SR leukemia; 98.3% with RPMI-8226 leukemia; 89.3% with OVCAR-8 ovarian; 98.5% in the test on OVCAR-5 ovarian; 106% with OVCAR-4 ovarian; 84% with SK-OV-3 ovarian. Moreover, the growth in the test with IGROV1 ovarian was 71.6%; in the test with OVCAR-3 ovarian, 117%; in the test on HS 578T breast it was 98%; with NCI/ADR-RES ovarian, 92.4%.
Consider `CCOC(=O)C1=C(C)NC(C)=C(C(=O)OCC)C1`, for which the growth with SR leukemia is 101% and 105%; with RPMI-8226 leukemia, 92.6% and 99.2%; in the test with OVCAR-8 ovarian, 121% and 96.9%; in the test on OVCAR-5 ovarian it was 104% and 92.4%; with OVCAR-4 ovarian, 101% and 90.2%; in the test with SK-OV-3 ovarian, 105% and 112%. The growth with IGROV1 ovarian is 100% and 112%; in the test with OVCAR-3 ovarian it was 102% and 114%; with HS 578T breast it was 101% and 94%; in the test with NCI/ADR-RES ovarian, 114% and 105%.
With `COC(=O)C(Cc1cn(C(C)=O)c2ccccc12)P(=O)(OC)OC` (stereo not given), the growth in the test with SR leukemia is 94.6%; in the test with RPMI-8226 leukemia, 101%; in the test on OVCAR-8 ovarian it was 106%; with OVCAR-5 ovarian it was 103%; in the test on OVCAR-4 ovarian, 87%; in the test on SK-OV-3 ovarian, 113%. Further, the growth is 113% in the test with IGROV1 ovarian, 106% in the test on OVCAR-3 ovarian, 94.2% with HS 578T breast and 95.3% with NCI/ADR-RES ovarian.
For the compound `C/C(CC(C)C)=N/NC(N)=S`, the growth in the test with SR leukemia is 90.9%; in the test with RPMI-8226 leukemia, 73.7%; in the test on OVCAR-8 ovarian it was 69%; in the test on OVCAR-5 ovarian, 114%; in the test with OVCAR-4 ovarian, 72.2%; with SK-OV-3 ovarian, 105%. The growth in the test on IGROV1 ovarian is 97.4%; in the test with OVCAR-3 ovarian, 48.1%; with HS 578T breast, 96.8%; with NCI/ADR-RES ovarian, 46.7%.
`CC(=O)Nc1cscc1NC(C)=O`: the growth is 90.1% in the test with SR leukemia; 95.8% in the test on RPMI-8226 leukemia; 107% in the test with OVCAR-8 ovarian; 91.9% in the test on OVCAR-5 ovarian; 100% with OVCAR-4 ovarian; 103% in the test with SK-OV-3 ovarian. The growth in the test with IGROV1 ovarian is 99.2%; in the test on OVCAR-3 ovarian it was 102%; in the test with HS 578T breast it was 103%; with NCI/ADR-RES ovarian, 98.9%.
